Screens deposited in PubChem by National Center for Advancing Translational Sciences (NCATS).
CtBP-E1A blk: inhibitors of CtBP/E1A interaction; activity change, % (concentration not given with the values); 340,000 tested, 0.49% active; AlphaScreen GST-E1A/His-CtBP binding, 1536-well; hits give low values; in the data active means activity change below about -65%; inconclusive means mostly about -30% to -63%
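GST-E1A and His-tagged CtBP (125 nM each as 5X stock) were preincubated with pin-transferred compound for 2 h at 37 °C in the dark, then glutathione donor and nickel acceptor beads were added for 1 h before AlphaScreen reading.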
IL-1B inflam inh: inflammasome signaling inhibition, IL-1 beta readout; THP-1 LPS/ATP IL-1B secretion, AlphaLISA, 16 h; hits give low values; activity change, % at 57.5 µM; 360,000 tested, 4.7% active; in the data active means activity change below about -50%; inconclusive means mostly about -30% to -49%
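THP-1 cells pretreated 1 hr with compounds (up to 57.5 uM final), then stimulated with LPS (250 ng/mL final) plus ATP (1.25 mM final); secreted IL-1B measured by AlphaLISA after 16 hr, decreased signal indicating inhibition.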
DT40 TDP1 CPT: growth inhibition of DT40 Tdp1-/-;hTDP1 cells with camptothecin (screen for TDP1 inhibitors); chicken DT40 Tdp1-/-;hTDP1 cells + 20 nM CPT, ATP luminescence, 48 h; Potency, µM (doses to about 46.2 µM), for inactives: top-dose activity change, negative = growth inhibition, hits mostly inhibitors; 420,000 tested, 12% active; AID 686979; further: potency means the concentration at half of the fitted maximal effect; nearly all actives have a fitted effect of over 55% in size
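Chicken DT40 Tdp1-/- cells complemented with human TDP1, 400 cells/well, exposed to compounds plus 20 nM camptothecin for at least 48 h at 37 C; viability read as ATP content by CellTiter-Glo luminescence.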
DT40 TDP1 no CPT: qHTS for Inhibitors of human tyrosyl-DNA phosphodiesterase 1 (TDP1): qHTS in cells in absence of CPT; AID 686978, 2013; DT40 Tdp1-/- hTDP1 cells, no CPT, ATP luminescence, 48 h; Potency, µM (top dose mostly 46.2 µM), for the others: top-dose activity change, negative = growth inhibition, usual class: inhibitors; 420,000 tested, 15% active; further: potency means the concentration at half of the fitted maximal effect; nearly all actives have a fitted effect of over 55% in size
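Luminescent ATP content (CellTiter-Glo) served as the growth readout. Knockout chicken DT40 cells expressing human TDP1 were exposed to compounds without camptothecin for a minimum 48 hr at 37 °C.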
TDP1 block: TDP1 (human) enzyme inhibition. Q9NUW8. recombinant TDP1, AlphaScreen DNA substrate cleavage. Potency, µM (top dose mostly 130 µM), for the others: at the highest dose activity change, negative = inhibition, actives largely listed as inhibitors. 350,000 tested, 0.28% active. AID 485290; further: potency means the concentration at half of the fitted maximal effect; nearly all actives have a fitted effect of over 40% in size
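Signal: AlphaScreen proximity between streptavidin donor and anti-FITC acceptor beads on intact substrate. Reaction: Tdp1 1 nM, substrate 15 nM final, 5 min RT after 15 min compound preincubation.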
Six1-Eya2 inh: blocks human Six1 binding to Eya2; Q15475+O00167; AlphaScreen GST-Six1/His-Eya2 binding, biochemical; hits give low values; activity change, % (test concentration not listed); 360,000 tested, 0.56% active; in the data active means activity change below about -65%; inconclusive means mostly about -30% to -63%
Target sequence (O00167 whole entry, looked up): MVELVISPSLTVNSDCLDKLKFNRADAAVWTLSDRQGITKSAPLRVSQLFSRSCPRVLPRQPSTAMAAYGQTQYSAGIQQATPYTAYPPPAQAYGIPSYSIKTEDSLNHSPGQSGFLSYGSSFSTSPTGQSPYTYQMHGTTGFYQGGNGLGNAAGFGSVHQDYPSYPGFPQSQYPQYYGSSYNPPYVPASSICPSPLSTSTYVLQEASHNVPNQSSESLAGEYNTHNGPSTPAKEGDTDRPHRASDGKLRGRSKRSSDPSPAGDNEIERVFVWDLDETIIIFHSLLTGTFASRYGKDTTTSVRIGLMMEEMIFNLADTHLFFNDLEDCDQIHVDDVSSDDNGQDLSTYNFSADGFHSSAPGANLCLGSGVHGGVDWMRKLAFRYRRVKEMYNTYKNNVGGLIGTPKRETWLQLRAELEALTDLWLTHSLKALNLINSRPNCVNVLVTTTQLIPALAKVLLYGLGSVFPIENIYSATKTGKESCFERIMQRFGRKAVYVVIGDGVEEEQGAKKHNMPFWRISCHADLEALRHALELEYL
Target sequence (Q15475 whole entry, looked up): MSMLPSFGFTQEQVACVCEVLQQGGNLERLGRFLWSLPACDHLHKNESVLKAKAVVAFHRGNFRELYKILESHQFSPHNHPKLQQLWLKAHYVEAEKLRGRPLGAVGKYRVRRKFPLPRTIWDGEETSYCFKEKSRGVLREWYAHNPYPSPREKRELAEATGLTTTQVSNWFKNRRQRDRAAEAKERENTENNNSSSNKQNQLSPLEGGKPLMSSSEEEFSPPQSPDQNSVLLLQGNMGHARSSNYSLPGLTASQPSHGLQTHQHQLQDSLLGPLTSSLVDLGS
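GST-Six1 + His-Eya2 (5X stock: 250/500 nM); Tris pH 8.0, 300 mM NaCl, 0.05% BSA, 0.02% Tween 20; GSH donor/Ni acceptor beads; 1 h 37 °C dark; AlphaScreen readout.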
* marks the source's active call; other numbers are inactive results; ? = inconclusive; . = no result shown; [ ] = remark or other dose. The list is not random: actives were taken first. Their share in the collection is about 18%. Unless noted, the call rests on the fitted dose curve; in most records, active means well fitted curve in the direction sought with a large enough effect; inconclusive means small, poorly fitted or top-dose-only effect, or another doubt; inactive means no such curve, though single readings can be large; an effect the other way counts as inactive or inconclusive. On the % scale 0 is the no-effect control and ±100 the full control effect.

SMILES | CtBP-E1A blk | IL-1B inflam inh | DT40 TDP1 CPT | DT40 TDP1 no CPT | TDP1 block | Six1-Eya2 inh
CCCCC(=O)N1CCN(c2nc3ccc(F)cc3s2)CC1 | . | -2.4 | ? | 8.2µM* | -0.1% | -2.2
O=C(/C=C/NNC(=O)c1ccccc1)c1ccc([N+](=O)[O-])cc1 | 15.9 | 129.0 | 6.51µM* | 9.2µM* | -3.0% | ?
CCOC(=O)c1[nH]c2ccc(C)cc2c1N=CN(CC)CC | -2.5 | -19.1 | -15.6% | ? | -2.1% | -2.3
O=C(CCc1nnc2ccc(NCc3ccco3)nn12)Nc1ccc(F)cc1 | -7.6 | -5.8 | -4.4% | 0.4% | 5.1% | -0.6
NCCCC[C@H]1CN=C(N)N1CCCCC1CCCCC1 | 0.3 | -64.0* | ? | ? | . | 4.0
CN(Cc1ccon1)C(=O)CCc1nnc(CCCCc2ccccc2)o1 | 4.5 | 14.2 | -19.3% | 12.1% | 4.8% | -1.8
COc1ccccc1N=Cc1c(C)[nH]n(-c2ccc(C)cc2C)c1=O | 1.8 | 22.2 | 8.1% | -8.9% | 2.8% | -21.7
Cn1c(=O)cc(NCCc2ccccc2)[nH]c1=O | 4.2 | 28.0 | 7.31µM* | 10.3µM* | 4.4% | 3.4
CCc1nc2nc(C)cc(Nc3cc(C)ccc3C)n2n1 | . | . | ? | 18.4µM* | 7.5% | .
COc1ccc(C)cc1NC(=O)CN(c1cc(C(F)(F)F)ccc1Cl)S(C)(=O)=O | . | . | ? | 16.4µM* | . | .
Cc1ccc(S(=O)(=O)NCc2ccccc2)cc1C(=O)N1CCN(c2ccccc2)CC1 | -5.8 | 28.0 | ? | ? | 1.3% | -0.7
CCc1ccc(C(=O)C[n+]2cccc3cc(OC)ccc32)cc1 | -0.2 | ? | 2.91µM* | 3.26µM* | . | 2.1
O=C(CSC1=Nc2ccccc2N=C(c2ccc(F)cc2)C1)NCc1ccccc1Cl | . | . | 23.1µM* | ? | 0.6% | .
COc1cccc(-c2nc(NCc3cnc(C)cn3)c3ccccc3n2)c1 | . | . | -25.6% | -29.5% | 10.1%[56.1 µM] | .
Cc1ccc(-n2ncc(C(=O)NCCN3CCc4ccccc4C3)c2C2CCNCC2)cc1C | . | . | 20.6µM* | 20.6µM* | 0.0% | .
COc1cccc(NC(=O)CN(C)C(=O)/C=C/c2cn(-c3ccccc3)nc2-c2ccc(C)cc2)c1 | -1.0 | ? | ? | ? | . | -15.3
CCOC(=O)c1c(Oc2ccc(OC)cc2)nnc(-c2ccccc2)c1-c1ccccc1 | . | . | 16.4µM* | ? | 1.2% | .
NC(c1ccccc1)c1csc(Nc2ccc(C(=O)NCCCO)cn2)n1 (centres undefined) | -84.8* | 7.2 | -17.9% | 2.3% | . | -82.6*
Cc1ccc2oc(=O)n(Cc3ccccc3Cl)c2c1 | . | . | 0.9% | -12.9% | -10.1% | .
Cc1ccc(NC(=O)Nc2cn(CC(C)C)c(=O)c3ccccc23)cc1N(C)C | . | . | 20.6µM* | 23.1µM* | 6.3% | .
O=C(CCS(=O)(=O)c1nc(-c2ccc3c(c2)OCO3)cc(C(F)(F)F)n1)Nc1ccc(F)c(Cl)c1 | . | . | 2.59µM* | 5.8µM* | 5.9% | .
CC(=O)N1CC(=O)N(Cc2ccccc2)/C(=C/c2ccccc2)C1=O | -3.2 | -0.5 | -25.2% | -21.2% | 8.4% | -0.1
COc1ccc(OC)c(NC(=O)c2cc(-c3cc(C)c(C)cc3O)n[nH]2)c1 | -2.1 | -16.9 | 0.4% | ? | . | 1.6
Cc1cc(C)c2c(N)c(C(=O)N/N=C/c3cccnc3)sc2n1 | ? | . | -39.6% | ? | . | ?
O=C(CSc1nnc2ncccn12)Nc1cccc2ccccc12 | 5.5 | 15.0 | -4.4% | ? | 2.1% | -4.6
SMILES | CtBP-E1A blk | IL-1B inflam inh | DT40 TDP1 CPT | DT40 TDP1 no CPT | TDP1 block | Six1-Eya2 inh
Cc1cccc(C)c1OCc1cc(C(=O)N2CCCC2c2nonc2C)no1 (centres undefined) | 4.3 | -19.6 | ? | ? | -4.3% | -1.8
COC(=O)C1=COC(C)C2CN3CCc4c([nH]c5cc(OC)c(OC)cc45)C3CC12 (centres undefined) | ? | -21.8 | ? | ? | . | ?
C[C@@H]1COC(=O)[C@H](Cc2ccc(F)cc2)CC/C=C/C[C@@H](CC(=O)N[C@@H](CO)Cc2ccccc2)C(=O)N1 | 3.5 | 5.8 | ? | 25.9µM* | 0.2% | 1.8
Cc1cccc(-c2nc3scc(CCNC(=O)c4ccc(Br)o4)n3n2)c1 | . | . | ? | ? | 5.4% | .
Cc1cnc(NC(=O)Cc2ccccc2F)s1 | 15.2 | -13.9 | 7.31µM* | 20.6µM* | 7.0% | 2.2
COCC#Cc1ccc2c(c1)O[C@@H](CN(C)S(=O)(=O)c1cccc(F)c1)[C@@H](C)CN([C@H](C)CO)S2(=O)=O | -9.3 | -0.6 | ? | 18.4µM* | . | -0.1
CCN(CC)C(c1ccc(F)cc1)c1nnnn1CC1CCCO1 (centres undefined) | 1.6 | 6.8 | 1.9% | 4.2% | 1.0% | 11.9
CCCC(=O)N1CCN(c2nc3ccc(F)cc3s2)CC1 | . | . | 14.6µM* | 11.6µM* | 2.6% | .
C[C@H]1CN([C@@H](C)CO)C(=O)CCCn2cc(nn2)CO[C@@H]1CN(C)C(=O)c1ccc(N2CCN(C)CC2)cc1 | 13.0 | 26.7 | -3.0% | 17.2% | . | 8.1
CN(C)CCCN(C(=O)c1ccc([N+](=O)[O-])o1)c1nc2cc3c(cc2s1)OCO3 | -15.9 | -1.2 | 18.4µM* | ? | 6.4% | -13.0
Cc1ccc2nc(-c3cccc(Br)c3)c(Cc3cccc(Cl)c3)n2c1 | 3.6 | -1.9 | ? | 18.4µM* | . | -5.4
O=C(NC(=S)Nc1ccc(CN2CCOCC2)cc1)c1ccc(-c2cccc(Cl)c2)o1 | . | ? | 16.4µM* | 7.31µM* | . | -0.1
CC(=O)c1cccc(NC(=O)CCCNC(=O)c2ccc(Cl)cc2)c1 | 0.5 | 35.4 | 2.8% | -18.8% | 3.3% | -5.7
Cc1ccc(-c2ccc(SCC(=O)c3ccccc3)nn2)cc1 | -2.3 | 3.7 | -18.4% | ? | 5.3% | 6.4
Cc1ccc(-c2cnc3c(Cl)c(C)nn3c2)cc1 | 7.3 | 32.4 | 20.6µM* | 10.3µM* | 5.9% | 15.4
C/C(=N\NC(N)=O)c1ccc(Cl)s1 | 2.8 | 13.8 | 1.0% | 4.0% | 5.5% | 4.4
Cn1c(SCc2nc3ccccc3[nH]2)nnc1-c1cccnc1 | 3.6 | 9.6 | -18.8% | -16.5% | 4.1% | -2.7
Cc1cc(NC(=O)c2cccs2)cc(-c2nc3ncccc3o2)c1O | -3.5 | 4.5 | -10.8% | -18.2% | 1.6% | ?
C=C(C)CNC(=S)Nc1sc2c(c1C(=O)OCC)CC(C)(C)OC2 | 4.0 | 19.8 | 23.1µM* | 16.4µM* | 2.7% | 0.0
CN(CCN(C)c1nc(-c2cccs2)nc2ccccc12)C(=O)OC(C)(C)C | . | . | 10µM* | 14.1µM* | -6.2% | .
CNC(=S)N/N=C(\C)c1ccc(C)c(C)c1 | -19.3 | -7.5 | 2.59µM* | 3.26µM* | 5.6% | -10.4
C=C(C)CNC(=S)N/N=C(\C)c1ccc(Cl)s1 | -5.2 | 18.1 | ? | 16.4µM* | 10.7% | -11.9
Cc1nc(NC(=O)CC(C)C)sc1-c1csc(Nc2ccc(Cl)cc2)n1 | 0.0 | -1.9 | ? | 14.6µM* | 6.2% | -1.5
Brc1ccc(CNCc2cccs2)cc1 | 24.3 | -10.4 | -6.0% | -21.8% | 5.3% | 6.1
